Reference: PubChem BioAssay (EPA / NIEHS)
Several values for one entry are separate records, joined by “and”; a condition that tells them apart may be missing. Equal entries are not always repeated. Activity calls are given as the source filed them. How the source made its calls: active means hit-call score of the fitted dose curve at least 0.9, where 1 is the maximum; inactive means score below 0.9.

Legend:
[1] = read-out: TIMP metallopeptidase inhibitor 2 (TIMP2), TIMP2 (gene 7077); experiment: BSK_KF3CT_TIMP2: BioMAP Diversity Plus: KF3CT Assay for TIMP metallopeptidase inhibitor 2 (TIMP2) Biomarker Activity (AID 2283071); conditions: primary human keratinocytes with fibroblasts; actives raise or lower the signal
Method in brief: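 ELISA readout of TIMP-2 in keratinocyte plus foreskin fibroblast co-cultures (human skin primary cells), 24 h post-dose. Gain or loss of signal fitted relative to DMSO.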

[2] = read-out: Transforming growth factor beta 1 (TGFb1), TGFB1 (gene 7040); experiment: BSK_KF3CT_TGFb1: BioMAP Diversity Plus: KF3CT Assay for Transforming growth factor beta 1 (TGFb1) Biomarker Activity (AID 2283072); conditions: primary human keratinocytes with fibroblasts; actives raise or lower the signal
Method in brief: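 Read-out: ELISA for TGF-b1 in keratinocyte/foreskin fibroblast human skin co-culture, 24 h after dosing; bidirectional curve fit vs DMSO baseline; gain or loss of signal scored.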

[3] = read-out: C-C motif chemokine 2 (Homo sapiens) (UniProt P13500); experiment: BSK_KF3CT_MCP1: BioMAP Diversity Plus: KF3CT Assay for Monocyte Chemoattractant Protein 1 (MCP1/CCL2) Biomarker Activity (AID 2283073); conditions: primary human keratinocytes with fibroblasts; actives raise or lower the signal
Method in brief: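 ELISA readout of MCP-1 after 24 h chemical dosing of a human skin primary co-culture of keratinocytes and foreskin fibroblasts. Activity was fitted in both directions against DMSO.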

[4] = read-out: Matrix Metallopeptidase 9 (MMP9), MMP9 (gene 4318); experiment: BSK_KF3CT_MMP9: BioMAP Diversity Plus: KF3CT Assay for Matrix Metallopeptidase 9 (MMP9) Biomarker Activity (AID 2283074); conditions: primary human keratinocytes with fibroblasts; actives raise or lower the signal;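 on AC50: MMP9 protein level quantified by ELISA in the co-culture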
Method in brief: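 ELISA read-out of MMP-9 at 24 h post-dosing in a co-culture of human skin keratinocytes and foreskin fibroblasts. Gain or loss of signal was fitted in both directions against DMSO.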

[5] = read-out: urokinase plasminogen activator (uPA), PLAU (gene 5328); experiment: BSK_KF3CT_uPA: BioMAP Diversity Plus: KF3CT Assay for urokinase plasminogen activator (uPA) Biomarker Activity (AID 2283075); conditions: primary human keratinocytes with fibroblasts; actives raise or lower the signal
Method in brief: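 Skin co-culture (keratinocytes + foreskin fibroblasts), human primary; 24 h post-dose; uPA by ELISA; gain/loss fit vs DMSO baseline.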

[6] = read-out: CD40, CD40 (gene 958); experiment: BSK_LPS_CD40: BioMAP Diversity Plus: LPS Assay for CD40 Biomarker Activity (AID 2283076); conditions: primary human HUVEC with PBMC; actives raise or lower the signal
Method in brief: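 Cells were dosed, incubated 24 h, then assayed for CD40 by ELISA. Gain or loss of signal was analysed relative to DMSO controls. The culture paired human umbilical vein endothelium with peripheral blood mononuclear cells.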

[7] = read-out: E-selectin (Homo sapiens) (UniProt P16581); experiment: BSK_LPS_Eselectin: BioMAP Diversity Plus: LPS Assay for Eselectin Biomarker Activity (AID 2283077); conditions: primary human HUVEC with PBMC; actives raise or lower the signal
Method in brief: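 Primary human vascular co-culture (endothelium plus PBMC) was dosed with chemical, then E-selectin quantified by ELISA at 24 h. Endpoint values derive from bidirectional curve fitting relative to DMSO.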

[8] = read-out: Interleukin-8 (IL8), CXCL8 (gene 3576); experiment: BSK_LPS_IL8: BioMAP Diversity Plus: LPS Assay for Interleukin-8 (IL8) Biomarker Activity (AID 2283078); conditions: primary human HUVEC with PBMC; actives raise or lower the signal
Method in brief: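 Readout is IL-8 by ELISA, taken 24 h after compounds were added to LPS-stimulated endothelial/PBMC co-cultures. Both increases and decreases relative to DMSO control were scored through bidirectional fitting.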

[9] = read-out: Interleukin-1 alpha (IL1a), IL1A (gene 3552); experiment: BSK_LPS_IL1a: BioMAP Diversity Plus: LPS Assay for Interleukin-1 alpha (IL1a) Biomarker Activity (AID 2283080); conditions: primary human HUVEC with PBMC; actives raise or lower the signal
Method in brief: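 ELISA read-out of IL-1 alpha from a human primary vascular co-culture (endothelium plus PBMC) under LPS, sampled 24 hours post-dosing. Activity was fitted in both directions relative to DMSO controls.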

[10] = BSK_LPS_SRB: Viability Assessment in the BioMAP Diversity Plus: LPS Assay (AID 2283079); conditions: primary human HUVEC with PBMC;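 further: total protein by sulforhodamine B absorbance as a cytotoxicity measure; measured one day after compound addition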
Method in brief: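 Readout is SRB absorbance at 560 nm (0.1% stain, TCA-fixed parallel cultures) as a total-protein cytotoxicity measure. Cells: primary human umbilical vein endothelium plus peripheral blood mononuclear cells, 24 h after chemical exposure; DMSO served as baseline.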

Measured: AC50

Chain of E-selectin (Homo sapiens) (P16581 whole entry, looked up): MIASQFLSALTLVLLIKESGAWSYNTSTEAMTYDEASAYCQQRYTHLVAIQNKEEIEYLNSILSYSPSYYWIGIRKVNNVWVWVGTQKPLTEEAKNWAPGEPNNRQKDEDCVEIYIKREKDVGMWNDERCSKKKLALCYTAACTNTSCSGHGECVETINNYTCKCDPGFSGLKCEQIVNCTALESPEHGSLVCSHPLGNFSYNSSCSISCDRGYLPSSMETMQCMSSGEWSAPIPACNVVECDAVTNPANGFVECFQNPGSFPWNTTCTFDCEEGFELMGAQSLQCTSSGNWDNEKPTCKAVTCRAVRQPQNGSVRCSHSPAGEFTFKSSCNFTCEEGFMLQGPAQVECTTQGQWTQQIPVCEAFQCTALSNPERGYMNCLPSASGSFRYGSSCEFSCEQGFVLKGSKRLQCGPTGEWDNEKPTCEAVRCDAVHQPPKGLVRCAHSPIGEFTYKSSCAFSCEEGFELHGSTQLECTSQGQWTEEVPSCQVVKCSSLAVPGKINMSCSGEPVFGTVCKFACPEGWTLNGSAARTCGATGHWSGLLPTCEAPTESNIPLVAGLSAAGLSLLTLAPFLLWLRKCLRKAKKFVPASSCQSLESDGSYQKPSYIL

CN(c1nccc(=O)[nH]1)C1CCN(c2nc3ccccc3n2Cc2ccc(F)cc2)CC1
not listed: [10]
inactive: all other assays above

c1ccc(Oc2ccccc2)cc1
active: [1] 30.8 µM | [2] 20 µM | [3] 30.7 µM | [4] 20 µM | [5] 20 µM
inactive: [6] | [7] | [8] | [10] | [9]

COc1ccc(OC)c(N=Nc2c(O)ccc3ccccc23)c1
inactive: [3] | [8]
active: [1] 7.85 µM | [2] 3.97 µM | [4] 4.27 µM | [5] 7.69 µM | [6] 3.84 µM | [7] 20 µM | [9] 6.45 µM

CS(=O)(=O)OCCCCOS(C)(=O)=O
not listed: [10]
inactive: all other assays above

C1=CC2C3C=CC(C3)C2C1 (configuration not stated)
not listed: [10]
inactive: all other assays above

CC(C=O)Cc1ccc(C(C)(C)C)cc1 (configuration not stated)
inactive: [2] | [3] | [8]
active: [1] 32.4 µM | [4] 36.7 µM | [5] 31 µM | [6] 27.2 µM | [7] 31.4 µM | [9] 35.8 µM

CCCCCCC(CO)CCCC (configuration not stated)
active: [1] 35.1 µM and 35.2 µM | [3] 32.9 µM and 36.2 µM | [4] 35.1 µM and 36.4 µM | [5] 30.5 µM and 36.6 µM
inactive: [6] | [7] | [8] | [9]

CC(C)(C)CC(C)(C)c1ccc(OCCOCC[N+](C)(C)Cc2ccccc2)cc1
active: [1] 2.26 µM | [2] 3.38 µM | [3] 8.05 µM | [4] 5 µM | [5] 5 µM | [6] 7.8 µM | [7] 7.56 µM | [8] 6.61 µM | [9] 5 µM

CN(C)C(=S)SC(=S)N(C)C
not listed: [10]
inactive: all other assays above

CC1(C)C2=CCCC(C)(C)[C@]23CC[C@H]1C3
active: [1] 30.2 µM | [2] 7.31 µM | [3] 20 µM
not listed: [10]
inactive: all other assays above

CCN(CC)C(=O)N(CC)CC
not listed: [10]
inactive: all other assays above

CC=Cc1ccc(OCC)c(O)c1
not listed: [8] | [10]
inactive: all other assays above

CC(=O)C1(C)CC2=C(CCCC2(C)C)CC1C (configuration not stated)
active: [1] 5.63 µM | [3] 10.3 µM | [4] 10.9 µM | [5] 11.6 µM | [6] 6.43 µM | [7] 9.47 µM | [8] 10.1 µM | [9] 5.8 µM
inactive: [2]

IC(I)I
not listed: [10]
inactive: all other assays above

CCOC(=O)C(C#N)=C(c1ccccc1)c1ccccc1
not listed: [2] | [10]
inactive: all other assays above

c1ccc2cc(Nc3ccc(Nc4ccc5ccccc5c4)cc3)ccc2c1
not listed: [10]
inactive: all other assays above

CN(C)C(=O)Nc1ccc(Oc2ccc(Cl)cc2)cc1
not listed: [10]
inactive: all other assays above

C=CC(C)(O)CCC=C(C)C (configuration not stated)
not listed: [2]
inactive: all other assays above

CCC(C)c1cc([N+](=O)[O-])cc([N+](=O)[O-])c1OC(=O)OC(C)C (configuration not stated)
inactive: [3]
active: [1] 20 µM | [2] 20 µM | [4] 20 µM | [5] 20 µM | [6] 7.3 µM | [7] 15 µM | [8] 29.7 µM | [9] 29.5 µM

O=C(Nc1ccc2c(O)c(N=Nc3ccc(N=Nc4ccc(S(=O)(=O)O)cc4)cc3)c(S(=O)(=O)O)cc2c1)c1ccccc1
not listed: [2] | [10]
inactive: all other assays above
